# Results reported in PubChem BioAssay (NCATS).
# “And” between values parts separate entries of the source, which are not always exact repeats. Equal entries are not always repeated. Records with an inconclusive call do not appear. A structure can be active in one record and inactive in another. The source made the active and inactive calls. Unless noted, calls follow the shape of the dose curve; as a rule, active = well fitted curve in the direction sought with a large enough effect; inconclusive = small, poorly fitted or top-dose-only effect, or another doubt; inactive = no such curve, though single readings can be large; an effect the other way counts as inactive or inconclusive.
# Assays:
# [1] = biological target: Cytochrome P450 1A2 (Homo sapiens) (UniProt P05177); assay: p450-cyp1a2 (AID 410; calls by dose curve; also: potency is read from the fitted curve at half-maximal effect;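 as to activity change, negative = inhibition: -100% = full effect of reference inhibitor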)
# Cytochrome P450 1A2 (Homo sapiens), sequence (P05177 whole entry, looked up): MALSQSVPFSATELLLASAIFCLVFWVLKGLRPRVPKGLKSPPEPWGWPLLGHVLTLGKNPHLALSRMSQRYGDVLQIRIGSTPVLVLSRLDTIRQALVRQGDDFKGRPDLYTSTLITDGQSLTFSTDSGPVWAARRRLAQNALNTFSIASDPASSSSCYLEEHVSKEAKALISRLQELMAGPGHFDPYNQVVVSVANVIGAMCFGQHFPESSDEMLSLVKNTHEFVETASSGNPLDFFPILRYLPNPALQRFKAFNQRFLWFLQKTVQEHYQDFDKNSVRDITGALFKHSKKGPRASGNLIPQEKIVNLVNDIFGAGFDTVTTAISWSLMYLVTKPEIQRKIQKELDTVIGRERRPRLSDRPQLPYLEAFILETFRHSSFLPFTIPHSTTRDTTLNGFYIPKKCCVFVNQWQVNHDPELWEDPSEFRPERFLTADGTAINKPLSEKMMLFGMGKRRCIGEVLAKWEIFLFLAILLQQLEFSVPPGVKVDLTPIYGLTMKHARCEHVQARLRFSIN
# Method in brief: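 Inhibition was calculated relative to 57 uM furafylline (full inhibition). The reaction used human CYP1A2 at 20nM with Luciferin-ME at its Km, 100uM, driven by an NADPH-regenerating system for 60 min at room temperature.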
# [2] = biological target: Glucocorticoid receptor (Homo sapiens) (UniProt P04150); assay: GR-GFP Redistribution (AID 450;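 active = compounds whose dose series gives a full or clear partial fitted curve of increased nuclear translocation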; also: potency is read from the fitted curve at half-maximal effect); conditions: U2OS GR-GFP nuclear translocation, laser cytometry, 2 h
# Glucocorticoid receptor (Homo sapiens), sequence (P04150 whole entry, looked up, the tested form may be a part): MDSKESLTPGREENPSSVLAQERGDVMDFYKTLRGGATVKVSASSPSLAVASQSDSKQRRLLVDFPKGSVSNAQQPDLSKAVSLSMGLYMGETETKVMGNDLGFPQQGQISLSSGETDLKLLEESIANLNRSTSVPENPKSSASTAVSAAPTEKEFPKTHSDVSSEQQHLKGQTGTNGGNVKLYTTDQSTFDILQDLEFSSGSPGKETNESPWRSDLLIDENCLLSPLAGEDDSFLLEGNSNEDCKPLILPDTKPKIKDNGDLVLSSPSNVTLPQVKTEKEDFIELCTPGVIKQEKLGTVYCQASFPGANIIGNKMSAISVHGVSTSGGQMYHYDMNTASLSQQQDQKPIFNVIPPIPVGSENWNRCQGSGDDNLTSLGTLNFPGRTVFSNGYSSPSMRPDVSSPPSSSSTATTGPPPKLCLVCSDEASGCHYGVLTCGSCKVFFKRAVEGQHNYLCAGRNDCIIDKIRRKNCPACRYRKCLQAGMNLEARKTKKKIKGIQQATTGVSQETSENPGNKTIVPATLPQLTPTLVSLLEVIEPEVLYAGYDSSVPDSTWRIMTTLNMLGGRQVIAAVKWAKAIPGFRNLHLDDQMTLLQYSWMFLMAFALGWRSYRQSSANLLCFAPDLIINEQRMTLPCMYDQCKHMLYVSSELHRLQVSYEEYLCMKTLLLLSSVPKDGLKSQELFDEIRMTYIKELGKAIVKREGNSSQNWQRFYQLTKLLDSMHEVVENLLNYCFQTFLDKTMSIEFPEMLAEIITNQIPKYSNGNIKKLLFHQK
# [3] = biological target: Glucocorticoid receptor (Homo sapiens) (UniProt P04150); assay: GR-EFC Redistribution (AID 451; calls by dose curve; also: potency is read from the fitted curve at half-maximal effect); conditions: CHO-K1 GR-EFC translocation, beta-gal luminescence, 2 h
# Method in brief: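 Translocation of GR-ED fusion to nuclear EA restores b-gal, read by luminescence after 1 h room-temperature detection. Engineered CHO-K1 biosensor cells, 1,000/well, exposed 2 h at 37 C to titrations up to 46 uM final.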
# [4] = biological target: Cytochrome P450 2D6 (Homo sapiens) (UniProt P10635); assay: qHTS Assay for Inhibitors and Substrates of Cytochrome P450 2D6 (AID 891); also: potency is read from the fitted curve at half-maximal effect; nearly all actives have a fitted effect of over 60% in size
# Cytochrome P450 2D6 (Homo sapiens), sequence (P10635 whole entry, looked up): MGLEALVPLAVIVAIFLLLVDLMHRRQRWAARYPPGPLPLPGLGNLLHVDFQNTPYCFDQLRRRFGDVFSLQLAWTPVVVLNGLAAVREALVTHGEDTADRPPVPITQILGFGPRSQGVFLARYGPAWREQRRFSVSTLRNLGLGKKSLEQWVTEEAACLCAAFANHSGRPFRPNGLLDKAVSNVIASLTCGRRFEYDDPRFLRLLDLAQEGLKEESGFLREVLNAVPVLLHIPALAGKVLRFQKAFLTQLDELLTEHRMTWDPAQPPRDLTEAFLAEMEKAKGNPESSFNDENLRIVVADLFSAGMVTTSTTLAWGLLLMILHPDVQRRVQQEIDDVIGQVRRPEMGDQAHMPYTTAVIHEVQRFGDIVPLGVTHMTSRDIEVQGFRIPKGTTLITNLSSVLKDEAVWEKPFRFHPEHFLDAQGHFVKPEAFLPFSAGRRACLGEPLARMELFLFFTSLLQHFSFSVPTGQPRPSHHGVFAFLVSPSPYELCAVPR
# Method in brief: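 Human CYP2D6 (5 nM) with 30 uM Luciferin-ME EGE (at Km) in 100 mM KPO4, compound preincubated 10 min, then NADPH regeneration system for 60 min at room temperature. Luciferin read by luminescence; normalized to 1.43 uM quinidine.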
# [5] = Primary qHTS for small molecule stabilizers of the endoplasmic reticulum resident proteome: Secreted ER Calcium Modulated Protein (SERCaMP) assay (AID 1508630); also: % is scaled to controls: 0 for no effect and ±100 for the full control effect
# Method in brief: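 GLuc-SERCaMP-expressing SH-SY5Y cells, pretreated 16 h with compound, are challenged with thapsigargin to empty ER calcium stores; after 4 h, coelenterazine is added directly to the medium and luminescence is imaged.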
# [6] = qHTS Assay for Lipid Storage Modulators (AID 1519; calls by dose curve); conditions: Drosophila S3 cells, BODIPY lipid droplet/cell ratio, laser cytometry, cells loaded with oleic acid
# Method in brief: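 Cells seeded at 5,000 per well were treated with compounds over a concentration series and loaded with oleic acid (400 uM, as added). Lipid droplet fluorescence (488 nm excitation, 500-530 nm channel) was read by laser-scanning cytometry and normalized to 20 uM Triacsin C.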
# [7] = biological target: Cytochrome P450 3A4 (Homo sapiens) (UniProt P08684); assay: qHTS Assay for Activators of Cytochrome P450 3A4 (AID 885); also: nearly all actives have a fitted effect of over 65% in size; also: potency is read from the fitted curve at half-maximal effect
# Cytochrome P450 3A4 (Homo sapiens), sequence (P08684 whole entry, looked up): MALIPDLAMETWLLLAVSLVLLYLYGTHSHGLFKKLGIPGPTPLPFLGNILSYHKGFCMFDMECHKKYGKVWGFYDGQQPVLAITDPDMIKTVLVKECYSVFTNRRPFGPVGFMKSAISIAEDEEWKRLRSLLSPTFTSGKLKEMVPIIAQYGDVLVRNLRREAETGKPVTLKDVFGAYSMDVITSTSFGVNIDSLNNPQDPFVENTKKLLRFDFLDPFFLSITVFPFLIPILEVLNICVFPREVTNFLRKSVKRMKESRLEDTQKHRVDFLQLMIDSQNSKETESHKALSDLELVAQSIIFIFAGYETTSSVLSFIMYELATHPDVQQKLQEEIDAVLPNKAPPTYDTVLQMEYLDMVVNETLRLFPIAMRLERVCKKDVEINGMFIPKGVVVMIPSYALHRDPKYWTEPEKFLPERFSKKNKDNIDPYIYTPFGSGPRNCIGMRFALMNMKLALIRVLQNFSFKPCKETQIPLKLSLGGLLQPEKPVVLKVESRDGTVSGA
# Method in brief: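 20nM CYP3A4 + 25uM Luciferin-PPXE (=KM), 200mM KPO4; cpd 10 min RT; NADPH regen, 60 min RT; stop w/ detection buffer, 20 min; luminescence. Normalized to 57 uM ketoconazole.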
# [8] = Confirmation and Secondary Assay for Modulators of Hemoglobin Beta Chain Splicing at IVS2 654 locus (AID 910);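 also: HeLa cells stably carrying EGFP split by mutant beta-globin IVS2-654 intron; per-well total GFP intensity by laser scanning cytometry after 2-day treatment; % of control where 0% means no effect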
# Method in brief: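 Readout: per-well total peak green fluorescence (488 nm ex, 500–520 nm em) from objects 5–250 µm, reflecting correct splicing of an EGFP-654 reporter. Compounds were applied for 2 days at 37 °C to overnight-plated HeLa EGFP-654 cells; controls were DMSO and 500 nM IVS2-654 PNA.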
# [9] = Confirmation and Secondary Assay for Modulators of Hemoglobin Beta Chain Splicing at IVS2 705 locus (AID 930);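 also: HeLa cells stably expressing the EGFP-705 splicing reporter; GFP fluorescence per well restored by corrected splicing of the IVS2-705 intron in EGFP; % of control where 0% means no effect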
# Method in brief: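 HeLa EGFP-705 reporter; 500 cells/well, o/n 37C 5% CO2; cpd 2 d; 488 ex/500-520 em laser scan; total peak GFP intensity/well. Ref: 500 nM […] antisense PNA.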
# [10] = biological target: Ubiquitin carboxyl-terminal hydrolase 1 (Homo sapiens) (UniProt O94782); assay: Inhibitors of USP1/UAF1: Pilot qHTS (AID 504865); also: nearly all actives have a fitted effect of over 35% in size; also: potency is read from the fitted curve at half-maximal effect
# Ubiquitin carboxyl-terminal hydrolase 1 (Homo sapiens), sequence (O94782 whole entry, looked up): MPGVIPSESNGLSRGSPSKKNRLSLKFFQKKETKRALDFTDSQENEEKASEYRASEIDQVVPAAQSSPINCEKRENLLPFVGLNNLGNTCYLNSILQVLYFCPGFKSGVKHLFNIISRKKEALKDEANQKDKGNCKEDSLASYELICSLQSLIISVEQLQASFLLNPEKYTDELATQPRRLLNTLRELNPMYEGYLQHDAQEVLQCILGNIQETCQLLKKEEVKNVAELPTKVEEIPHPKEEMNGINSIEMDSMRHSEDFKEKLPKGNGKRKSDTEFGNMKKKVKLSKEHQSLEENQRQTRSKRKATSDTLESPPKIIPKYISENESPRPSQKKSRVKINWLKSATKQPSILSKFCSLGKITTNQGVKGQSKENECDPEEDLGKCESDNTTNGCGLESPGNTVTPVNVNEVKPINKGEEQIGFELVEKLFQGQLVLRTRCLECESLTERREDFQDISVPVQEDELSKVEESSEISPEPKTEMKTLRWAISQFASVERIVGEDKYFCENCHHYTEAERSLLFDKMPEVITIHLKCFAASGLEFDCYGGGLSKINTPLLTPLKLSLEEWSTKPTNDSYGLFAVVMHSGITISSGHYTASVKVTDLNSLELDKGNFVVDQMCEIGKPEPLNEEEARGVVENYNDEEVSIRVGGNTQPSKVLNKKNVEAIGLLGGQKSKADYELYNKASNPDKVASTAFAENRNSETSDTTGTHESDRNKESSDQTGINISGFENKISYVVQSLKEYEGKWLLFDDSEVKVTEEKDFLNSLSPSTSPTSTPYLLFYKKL
# Method in brief: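 In 50mM HEPES pH 7.8 containing 0.5mM EDTA, 1mM TCEP, 0.1 mg/ml BSA and 0.01% Tween-20, 1nM USP1/UAF1 is exposed to compound for 15 min, then Ub-Rho (150nM final) is added and fluorescence is read over time.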
# [11] = NFAT Signaling Pathway (AID 444; active = well fitted curve in either direction with a large enough effect, not every such curve was filed as active;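 also: carbachol stimulus at about its EC50 of 1 µM final; % is scaled to controls: 0 for no effect and ±100 for the full control effect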); conditions: Jurkat NFAT-bla M1, carbachol, beta-lactamase ratio, 5 h
# Method in brief: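 Read-out: CCF4 FRET ratio (460 nm/530 nm) after 1 h RT dye loading, used for %activity and AC50 from titration series. Cells: Jurkat NFAT-β-lactamase/M1 line, treated with compound plus 1 uM carbachol for 5 h, 37 °C.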
# [12] = Stat Signaling Pathway (AID 446; active = well fitted curve in either direction with a large enough effect, not every such curve was filed as active;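 also: ME-180 cervical cancer cells given 40 pM IL-6 alongside compound; SIE-controlled beta-lactamase reporter measured as 460/530 nm FRET emission ratio; % is scaled to controls: 0 for no effect and ±100 for the full control effect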)
# Method in brief: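 ME-180 SIE-bla cells; overnight plating; cpd + IL-6 40 pM, 5 h, 37 C; LiveBLAzer 2.5 h RT; 460/530 nm emission ratio. Normalized to 300 pM IL-6 and 125 nM JAK inhibitor controls.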
# [13] = biological target: Mitogen-activated protein kinase 10 (Mus musculus) (UniProt Q61831); assay: JNK3 AlphaScreen Assay (AID 530; active = well fitted curve in either direction with a large enough effect, not every such curve was filed as active;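 also: kinase came from lysate of stimulated human HepG2 cells; signal reports phosphorylation of biotinylated GST-cJun 1-79 at Ser73 with 10 µM ATP; % is scaled to controls: 0 for no effect and ±100 for the full control effect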)
# Method in brief: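 Room-temperature AlphaScreen kinase assay; pre-activated HepG2 lysate as JNK3 source, biotin-GST-cJun(1-79) substrate, 10 uM ATP, compound 15 min preincubation.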
# [14] = biological target: 3',5'-cyclic-AMP phosphodiesterase 4B (Homo sapiens) (UniProt Q07343); assay: qHTS Assay for Inhibitors of PDE-IV (AID 607; active = well fitted activation curve with a large enough effect in the main read-out, with a control signal flat, not every such curve was filed as active; also: % of control where 0% means no effect)
# 3',5'-cyclic-AMP phosphodiesterase 4B (Homo sapiens), sequence (Q07343 whole entry, looked up): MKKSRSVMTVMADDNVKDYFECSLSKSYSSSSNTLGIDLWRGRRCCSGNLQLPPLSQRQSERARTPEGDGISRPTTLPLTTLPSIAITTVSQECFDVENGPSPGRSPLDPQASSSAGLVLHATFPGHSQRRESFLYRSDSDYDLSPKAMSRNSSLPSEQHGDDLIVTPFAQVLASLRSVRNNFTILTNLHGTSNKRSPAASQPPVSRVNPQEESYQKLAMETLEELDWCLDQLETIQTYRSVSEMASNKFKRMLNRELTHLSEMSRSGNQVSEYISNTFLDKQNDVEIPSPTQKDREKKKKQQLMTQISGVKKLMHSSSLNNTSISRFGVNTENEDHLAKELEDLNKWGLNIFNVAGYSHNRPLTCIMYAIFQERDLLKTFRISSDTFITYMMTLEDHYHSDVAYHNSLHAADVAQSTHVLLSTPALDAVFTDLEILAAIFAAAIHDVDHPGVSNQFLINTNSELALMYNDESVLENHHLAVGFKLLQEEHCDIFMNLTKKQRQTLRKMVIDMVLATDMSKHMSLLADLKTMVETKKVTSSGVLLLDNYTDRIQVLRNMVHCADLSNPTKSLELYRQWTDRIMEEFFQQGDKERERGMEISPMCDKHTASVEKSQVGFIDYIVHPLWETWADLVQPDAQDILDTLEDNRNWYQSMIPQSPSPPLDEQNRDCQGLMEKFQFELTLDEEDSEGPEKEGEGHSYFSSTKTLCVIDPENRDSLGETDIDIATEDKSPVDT
# Method in brief: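 ACTOne HEK293 cells carry a modified cAMP-gated CNG channel and express endogenous PDE4; plated 1000 cells/well, compounds up to 22.9 uM final. Membrane-potential dye fluorescence (ex 535/em 590) was read; parental cells received 10 uM forskolin + 100 uM RO 20-1724.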
# [15] = biological target: Cytochrome P450 3A4 (Homo sapiens) (UniProt P08684); assay: qHTS Assay for Inhibitors and Substrates of Cytochrome P450 3A4 (AID 884); also: nearly all actives have a fitted effect of over 50% in size; also: potency is read from the fitted curve at half-maximal effect
# Method in brief: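 20 nM human CYP3A4 with 25 uM Luciferin-PPXE (at KM) in 200 mM KPO4, preincubated 10 min with compound; NADPH regeneration started a 60 min RT reaction. Luciferin detected by luminescence, normalized to 57 uM ketoconazole as full inhibition.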
# [16] = biological target: Voltage-gated inwardly rectifying potassium channel KCNH2 (Homo sapiens) (UniProt Q12809); assay: qHTS Assay for Small Molecule Inhibitors of the Human hERG Channel Activity (AID 588834);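 also: top concentration of the series differs between compounds; % is scaled to controls: 0 for no effect and ±100 for the full control effect; lower thallium flux fluorescence means stronger hERG block; nearly all actives have a fitted effect of over 50% in size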
# Voltage-gated inwardly rectifying potassium channel KCNH2 (Homo sapiens), sequence (Q12809 whole entry, looked up): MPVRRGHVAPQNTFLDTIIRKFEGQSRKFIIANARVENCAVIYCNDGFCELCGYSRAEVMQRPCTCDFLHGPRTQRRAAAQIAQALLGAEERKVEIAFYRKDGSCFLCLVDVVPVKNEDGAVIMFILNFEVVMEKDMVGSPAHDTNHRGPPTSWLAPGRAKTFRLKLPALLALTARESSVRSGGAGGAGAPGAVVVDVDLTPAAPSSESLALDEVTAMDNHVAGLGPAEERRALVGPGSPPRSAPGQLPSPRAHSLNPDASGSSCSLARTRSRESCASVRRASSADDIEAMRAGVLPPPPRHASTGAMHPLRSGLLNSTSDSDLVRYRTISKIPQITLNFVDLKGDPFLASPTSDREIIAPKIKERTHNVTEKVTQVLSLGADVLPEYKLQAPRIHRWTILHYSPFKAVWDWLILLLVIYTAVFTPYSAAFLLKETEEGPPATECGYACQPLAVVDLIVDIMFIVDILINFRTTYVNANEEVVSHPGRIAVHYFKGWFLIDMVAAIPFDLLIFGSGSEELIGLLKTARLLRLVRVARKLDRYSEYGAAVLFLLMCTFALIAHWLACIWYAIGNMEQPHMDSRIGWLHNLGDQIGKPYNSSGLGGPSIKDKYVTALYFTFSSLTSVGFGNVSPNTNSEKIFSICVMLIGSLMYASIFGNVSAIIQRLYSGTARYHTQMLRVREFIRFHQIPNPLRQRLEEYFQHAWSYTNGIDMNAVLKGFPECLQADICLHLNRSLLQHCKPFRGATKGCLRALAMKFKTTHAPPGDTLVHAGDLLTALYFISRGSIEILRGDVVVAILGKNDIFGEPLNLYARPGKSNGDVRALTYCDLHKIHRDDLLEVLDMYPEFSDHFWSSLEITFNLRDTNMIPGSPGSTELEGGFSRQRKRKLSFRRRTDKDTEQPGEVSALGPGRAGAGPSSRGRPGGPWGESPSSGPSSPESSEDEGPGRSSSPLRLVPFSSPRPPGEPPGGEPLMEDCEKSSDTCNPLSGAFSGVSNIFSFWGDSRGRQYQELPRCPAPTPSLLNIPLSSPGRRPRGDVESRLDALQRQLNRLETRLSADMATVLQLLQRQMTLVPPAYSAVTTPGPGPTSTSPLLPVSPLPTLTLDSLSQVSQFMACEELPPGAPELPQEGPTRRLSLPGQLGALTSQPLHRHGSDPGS
# Method in brief: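 hERG-BacMam U2OS, 2000 cells/well; 0.7X FluxOR loading 1 hr RT dark; cpd ~10 min 37 °C; stim buffer; FDSS fluorescence 2 min @ 1 s; AC50 Hill fit.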
# [17] = AP1 Signaling Pathway (AID 357; active = well fitted curve in either direction with a large enough effect, not every such curve was filed as active; also: % is scaled to controls: 0 for no effect and ±100 for the full control effect)
# Method in brief: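 AP-1-bla ME-180 cells with beta-lactamase reporter under AP-1 response element, stimulated with EC50 EGF; compounds titrated, 5 hours at 37 degrees Celsius. CCF4 read at 460/530 nm ratio; positive and negative modulators judged by AC50.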
# [18] = measured here: cell count channel max response
# [19] = measured here: lipid channel max response
structure (smiles),measurement,setting,value
CCCN(C/C=C\I)[C@@H]1CCc2ccc(O)cc2C1,Potency,[1],25.1 µM (active)
same,Potency,[2],> 46 µM (inactive)
same,Potency,[3],> 46 µM (inactive)
same,Potency,[4],0.0158 µM (active)
same,outcome,[5],inactive
C=C1CC[C@H](O)C/C1=C/C=C1\CCC[C@]2(C)[C@H]1CC[C@H]2[C@@H](C)CCCC(C)C,"activity change, negative = inhibition",[6]; at 25.7 µM (top of the series),0.847% (inactive)
same,max response,[6]; [18],8.85%
same,max response,[6]; [19],12%
O=C1C=CC(=O)c2c(O)cccc21,Potency,[7],inactive
same,Potency,[8],inactive
same,Potency,[9],inactive
same,"activity change, negative = inhibition",[6]; at 57.5 µM (top of the series),10.3% (inactive)
same,max response,[6]; [18],-12.3%
same,max response,[6]; [19],-1.73%
same,Potency,[10],8.91 µM (active)
CC1=NCCc2c1[nH]c1cc(O)ccc21,Potency,[1],12.6 µM (active) and 25.1 µM (active)
same,"activity change, negative = inhibition",[11]; at 17.2 µM (top of the series),-14.7% (inactive)
same,outcome,[12],inactive
same,Potency,[2],> 20.6 µM (inactive) and > 46 µM (inactive)
same,Potency,[3],> 20.6 µM (inactive) and > 46 µM (inactive)
same,outcome,[13],inactive
same,Potency,[14],inactive
same,Potency,[15],inactive
same,Potency,[7],inactive
same,Potency,[8],inactive
same,Potency,[9],inactive
same,"activity change, negative = inhibition",[6]; at 25.7 µM (top of the series),1.71% (inactive)
same,"activity change, negative = inhibition",[6]; at 57.5 µM (top of the series),18.3% (inactive)
same,max response,[6]; [18],2% and 2.42%
same,max response,[6]; [19],2.85% and 18.5%
O=C1c2ccccc2-c2cccc3cccc1c23,Potency,[7],inactive
same,Potency,[8],inactive
same,Potency,[9],inactive
same,"activity change, negative = inhibition",[6]; at 57.5 µM (top of the series),15.9% (inactive)
same,max response,[6]; [18],9.47%
same,max response,[6]; [19],28.5%
same,Potency,[10],inactive
ClC(Cl)=C(c1ccc(Cl)cc1)c1ccc(Cl)cc1,Potency,[15],inactive and 7.94 µM (active)
same,Potency,[7],inactive
same,Potency,[8],inactive
same,Potency,[9],inactive
same,"activity change, negative = inhibition",[6]; at 57.5 µM (top of the series),9.37% (inactive)
same,max response,[6]; [18],14.6%
same,max response,[6]; [19],26.1%
same,Potency,[10],inactive
CCCN1CCc2cccc3c2C1Cc1ccc(O)c(O)c1-3 (configuration not stated),"activity change, negative = inhibition",[6]; at 57.5 µM (top of the series),1.73% (inactive)
same,max response,[6]; [18],-26.8%
same,max response,[6]; [19],-25.9%
CCNc1nc(Cl)nc(NC(C)C)n1,outcome,[13],inactive
same,Potency,[8],inactive
same,Potency,[9],inactive
same,"activity change, negative = inhibition",[6]; at 57.5 µM (top of the series),7.77% (inactive)
same,max response,[6]; [18],2.72%
same,max response,[6]; [19],11.1%
same,Potency,[16],inactive
COc1ccc(NC(=O)N2CC3(CCN(C(=O)Oc4ccccc4)CC3)C2)cc1,outcome,[17],inactive
same,"activity change, negative = inhibition",[11]; at 7.69 µM (top of the series),3.27% (inactive)
same,outcome,[12],inactive
same,Potency,[3],> 46 µM (inactive)
same,outcome,[13],inactive
same,Potency,[14],inactive
same,outcome,[5],inactive
O=C(Nc1ccccc1)N1CCC2(CC1)CCN(C(=O)Oc1ccccc1)CC2,outcome,[17],inactive
same,Potency,[1],inactive
same,"activity change, negative = inhibition",[11]; at 7.69 µM (top of the series),5.23% (inactive)
same,Potency,[3],> 46 µM (inactive)
same,outcome,[13],inactive
same,Potency,[14],inactive
same,Potency,[15],inactive
same,Potency,[7],10 µM (active)
same,outcome,[5],inactive
CN1C[C@H](C(=O)N[C@]2(C)O[C@]3(O)[C@H]4CCCN4C(=O)[C@H](Cc4ccccc4)N3C2=O)C[C@H]2c3cccc4[nH]cc(c34)C[C@@H]21,"activity change, negative = inhibition",[6]; at 25.7 µM (top of the series),-4.57% (inactive)
same,max response,[6]; [18],-15.1%
same,max response,[6]; [19],-19.9%
O=C(Oc1ccccc1)N1CCC2(CCN(Cc3ccncc3)CC2)CC1,outcome,[17],inactive
same,outcome,[12],inactive
same,Potency,[3],> 46 µM (inactive)
same,outcome,[13],inactive
same,Potency,[14],inactive
same,Potency,[7],inactive
same,outcome,[5],inactive
C[C@H](CCC(=O)O)[C@H]1CC[C@@H]2[C@H]3CC[C@H]4C[C@@H](O)CC[C@@]4(C)[C@H]3CC[C@]21C,"activity change, negative = inhibition",[6]; at 25.7 µM (top of the series),2.39% (inactive)
same,max response,[6]; [18],-11.2%
same,max response,[6]; [19],-8.48%
CN1[C@@H]2CC(OC(=O)[C@H](CO)c3ccccc3)C[C@@H]1[C@H]1O[C@H]12 (some centres not stated),"activity change, negative = inhibition",[6]; at 57.5 µM (top of the series),4.98% (inactive)
same,max response,[6]; [18],-8.42%
same,max response,[6]; [19],-4.12%
